Screens (PubChem)
Integrin act MD: activators of alpha7 integrin expression for muscular dystrophy | alpha7betagal myoblasts, beta-gal FDG fluorescence, 48 h | Potency, µM (series often up to 38.3 µM), for the others: at the highest dose activation, most hits filed as activators | 350,000 compounds, 0.064% hits | AID 624291;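 also: potency is read from the fitted curve at half-maximal effect; 100% = response of the positive control SU9516; nearly all actives have a fitted effect of over 60% in size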
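alpha7betagal+/- myoblasts (passage 13, 250/well) treated 48 h at 37C with compounds at 1:260 dilution of DMSO stock. Lysed, then beta-galactosidase activity read as FDG fluorescence (ex 480/em 540) after 30 min, with pre-read for autofluorescence.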
Giardia killer: kills Giardia lamblia | Giardia lamblia trophozoite viability | activity change, % at 7.66 µM, hits read low | 340,000 compounds, 0.15% hits; in the data active = activity change below about -80%; inconclusive = between about -30% and that limit;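 also: parasites exposed to compound for two days anaerobically before the ATP read; % is scaled to controls: 0 for no effect and ±100 for the full control effect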
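Media and compound were dispensed first, then trophozoites at 100 cells/well; plates sat 48 hrs at 37 deg C without oxygen before ATP luminescence reagent was added and read after 15-30 min at room temperature.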
Gal4-VP16 FLuc: Gal4-VP16 reporter inhibition counter-screen. Drosophila S2 Gal4-VP16 UAS-luciferase, luminescence, 20 h. Potency, µM (top dose mostly 53.6 µM), inactives show at the top dose activity, negative = inhibition, hits mostly inhibitors. 310,000 compounds, 3.5% hits;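 also: Gal4-VP16 expression switched on by copper sulfate through the metallothionein promoter; potency is read from the fitted curve at half-maximal effect; % is scaled to controls: 0 for no effect and ±100 for the full control effect; nearly all actives have a fitted effect of over 50% in size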
ERG Ets-DNA blk: inhibitors of human ERG Ets domain-DNA interaction. P11308. fluorescence polarization, His-ERG Ets domain / labelled DNA. Potency, µM (titrated, usually from 76.9 µM), without a hit: at the top dose FP activity, negative = inhibition, actives largely listed as inhibitors. 370,000 compounds, 0.028% hits; active = well fitted inhibition curve with a large enough effect in the polarisation, with a control signal flat; inconclusive = small, poorly fitted or top-dose-only effect, or effect the other way, or a change in a side signal; inactive = no such curve, though single readings can be large or run the other way; the % refers to the polarisation;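 also: polarization taken with two DNA probes labelled with fluorescein and Texas red; potency is read from the fitted curve at half-maximal effect; % of control where 0% means no effect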
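His-tagged ERG Ets domain (1 uM in the protein solution; 300mM KCl, 50mM Tris-HCl, 1mM EDTA, 1mM DTT, pH 7.5) received compound, then a probe mix of 5 nM fluorescein-DNA and 100nM Texas-615-DNA. Fluorescence polarization was read for both dyes.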
RORg inh: ROR gamma (mouse) transcription inhibition | P51450 | Drosophila S2 Gal4-RORgamma UAS-luciferase reporter, 20 h | Potency, µM (titrated, usually from 53.6 µM), without a hit: at the highest dose activity change, negative = inhibition, hits mostly inhibitors | 310,000 compounds, 5.4% hits | AID 2551; also: potency is read from the fitted curve at half-maximal effect; % is scaled to controls: 0 for no effect and ±100 for the full control effect; nearly all actives have a fitted effect of over 60% in size
Target sequence (P51450 whole entry, looked up, the tested form may be a part): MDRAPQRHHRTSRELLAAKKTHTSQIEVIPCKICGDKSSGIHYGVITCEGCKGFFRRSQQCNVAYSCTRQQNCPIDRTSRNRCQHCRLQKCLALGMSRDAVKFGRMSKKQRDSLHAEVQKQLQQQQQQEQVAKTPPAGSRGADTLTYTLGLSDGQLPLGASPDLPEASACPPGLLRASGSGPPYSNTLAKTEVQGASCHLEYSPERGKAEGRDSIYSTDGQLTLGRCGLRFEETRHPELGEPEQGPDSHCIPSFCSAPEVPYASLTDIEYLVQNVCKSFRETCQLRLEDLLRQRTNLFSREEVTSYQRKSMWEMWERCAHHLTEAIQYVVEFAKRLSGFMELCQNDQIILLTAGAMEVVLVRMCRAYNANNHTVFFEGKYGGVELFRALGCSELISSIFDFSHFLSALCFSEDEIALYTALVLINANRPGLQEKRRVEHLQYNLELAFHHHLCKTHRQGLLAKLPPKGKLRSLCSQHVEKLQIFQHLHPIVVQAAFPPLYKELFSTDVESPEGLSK
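ROR gamma transcriptional activity was tracked as Gal4-UAS luciferase output in stably transfected Drosophila Schneider cells, with compound added 1 hr before 700 uM copper sulfate induction and a 20 hr ambient-temperature incubation.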
* hit, by the source's call; ? = inconclusive; · = no result given; [ ] = remark or other dose. This excerpt belongs to a sample that is enriched for hits. Unless noted, calls follow the shape of the dose curve; as a rule, active = well fitted curve in the direction sought with a large enough effect; inconclusive = small, poorly fitted or top-dose-only effect, or another doubt; inactive = no such curve, though single readings can be large; an effect the other way counts as inactive or inconclusive.

SMILES	Integrin act MD	Giardia killer	Gal4-VP16 FLuc	ERG Ets-DNA blk	RORg inh
CC1CCN(S(=O)(=O)c2ccc3nc(NCc4ccccc4)ccc3c2)CC1	·	·	·	0%	·
Cc1ccc(NC(=S)Nc2cccc(S(=O)(=O)Nc3c(C)n(C)n(-c4ccccc4)c3=O)c2)cc1	-11%	5	4%	7%	11µM*
Cc1c(NC(=S)N/N=C/C=C/c2ccccc2)c(=O)n(-c2ccccc2)n1C	-1%	8	0.79µM*	1%	0.32µM*
Cn1cccc1C(=O)N1CCC2(CC1)CCN(c1ccccn1)CC2	·	·	-6%	·	28%
CO[C@@H]1c2cc(F)ccc2/C(=C\CCOC(=O)C/C=C/c2ccccc2)[C@H]1C	·	·	-3%	·	-12%
CC1(C)NC(=O)N(CC(=O)OCC(=O)Nc2cc(S(=O)(=O)N3CCCCC3)ccc2Cl)C1=O	-1%	-6	3%	10%	18%
CCc1ccccc1NC(=O)NC1CC2CCC(C1)N2Cc1cccs1 (stereo not drawn)	20%	-10	-6%	·	17%
COC(=O)c1ccc(-n2cc(-c3ccc(OC)cc3)[nH]c2=S)cc1	5%	-8	?	-8%	3.2µM*
CCCCNc1ccc2c(c1)C1CC2CCN1C(=O)OCc1ccccc1 (stereo not drawn)	17%	-4	·	-6%	·
COc1ccc(C)cc1N(CC(=O)N1CCCCCC1)S(=O)(=O)c1ccccc1	-20%	-1	-4%	-12%	18%
COc1cccc(/C=N/NC(=O)COc2cccc3cccnc23)c1O	0%	-7	13µM*	1%	2.2µM*
Cc1ccccc1N=C1NC(=O)CC(c2ccccc2)S1 (stereo not drawn)	-2%	21	?	-7%	8.9µM*
Cc1ccc(O)c(C2=Nc3ccccc3N=C(c3cccc(F)c3)C2)c1	·	·	·	-2%	·
COc1ccc(-c2nc(NC(=O)c3ccc(OCC(=O)Nc4ccc(F)cc4)c(OC)c3)sc2C)cc1	-28%	7	20µM*	4%	?
COc1ccc(S(=O)(=O)N2CCC(C(=O)Nc3ccc(Oc4ccccc4)cc3)CC2)cc1OC	·	·	·	1%	·
O=c1c2ccccc2[nH]c(=S)n1CCCN1CCC(Cc2ccccc2)CC1	-16%	-16	?	-2%	7.9µM*
CCOC(=O)C1=C(CN(C)Cc2ccccc2)NC(=O)NC1c1ccc(OC(C)C)cc1 (stereo not drawn)	·	·	·	7%	·
CCCP(=O)(CCC)CCP(=O)(c1ccccc1)c1ccccc1	-6%	5	-2%	-17%	13µM*
O=C(NNC(=S)Nc1ccccc1Cl)c1ccccc1	-3%	11	-22%	10%	13µM*
CSC(SC)=C(C#N)C(=O)c1ccccc1	15%	-5	11µM*	4%	-74%
Brc1cccc(-c2cnc3n2CCCCC3)c1	-36%	-21	10µM*	6%	0.4µM*
COC(=O)C/C=C\[C@@H](C)[C@@H](/C=N\O[C@@H](C)CN1CCCCc2nc(C)c(C)cc21)NS(=O)(=O)c1ccc(C)cc1	·	·	5%[10 µM]	·	-2%[10 µM]
CC(C)Cn1c(S(=O)(=O)O)nc2ccccc21	-12%	?	?	-4%	-24%
Cc1ccccc1OCC(=O)Nc1ccccc1NC(=O)c1ccco1	-18%	-6	14%	8%	4%
CC(C)(C)c1ccc(OCC(=O)NCc2ccco2)c(Br)c1	-34%	-2	-15%	-19%	?
SMILES	Integrin act MD	Giardia killer	Gal4-VP16 FLuc	ERG Ets-DNA blk	RORg inh
CC(=O)N[C@@H](Cc1c[nH]c2ccccc12)C(=O)NC1CC1	?	6	3%	3%	24%
CC(C)Cc1nnc(NC(=O)CCC(=O)N2CCN(c3ccc(F)cc3)CC2)s1	6%	30	-2%	4%	45%
CCOc1ccccc1NC(=S)Nc1ccccc1F	-17%	-1	?	-5%	11µM*
CC1=NN(C(=O)c2ccc(Cn3nc(C)c(Br)c3C)cc2)C(O)(C(F)(F)F)C1 (stereo not drawn)	4%	-1	13µM*	1%	?
C=C1CCN(C(Cc2ccccc2)C(=O)Nc2ccc(OC)cc2)S(=O)(=O)c2ccccc21 (stereo not drawn)	·	-3	-6%	·	-30%
O=C(c1ccc(COc2ccc(Cl)cc2)o1)N1N=C(C(F)F)CC1(O)C(F)F (stereo not drawn)	-6%	-13	?	-13%	?
COC(=O)c1ccc(/C=N\NC(=O)c2c(C)nc3ccc(Cl)cn23)cc1	21%	21	-17%	12%	-2%
COc1ccccc1CNc1nc(-c2ccc(N(C)C)cc2)nc2ccccc12	·	·	?	·	7.9µM*
O=C(c1ccc(-c2ccc([N+](=O)[O-])cc2)o1)N1CCCCC1	5%	-21	16µM*	12%	?
Cc1cc(C)n(-c2cc(N3CCN(C(=O)c4ccccc4C)CC3)ccc2[N+](=O)[O-])n1	-4%	-12	·	-7%	·
Cc1ccc(NC(=S)NC2CCCC2)cc1C	-9%	1	3.5µM*	0%	2.8µM*
COc1ccc(/C=N/NC(=O)c2ccc(Br)cc2)c(OC)c1	3%	10	-16%	?	11µM*
COc1ccc(S(=O)(=O)c2c(Nc3ccc(C)cc3)sc(C(=O)c3ccc4c(c3)OCO4)c2N)cc1	·	·	·	4%	·
Cc1ccc(/C=C2/CNC/C(=C\c3ccc(C)cc3)C2=O)cc1	·	·	7.1µM*	·	3.5µM*
O=c1[nH]c2ccc(Cl)cc2c(O)c1-c1ccccc1	6%	-6	-10%	-4%	1%
CC(C)COCC(O)CCC(=O)NNC(=S)Nc1ccccc1 (stereo not drawn)	7%	2	1µM*	6%	-35%[10 µM]
CC/C(=N\NC(=O)c1ccc2c(c1)OCO2)c1ccccc1	28%	3	1%	-6%	?
COC(=O)C1=C(C)N(Cc2ccccc2)C2=C(C(C)=O)C(c3ccccc3)[C@@](O)(C(=O)OC)C(=O)N2C1c1ccccc1 (stereo partly drawn)	·	·	3%[10 µM]	·	-3%[10 µM]
Oc1ccccc1/C=N/NC(=S)NC1CC2C=CC1C2 (stereo not drawn)	-47%	16	5µM*	6%	3.2µM*
COc1cccc(-n2cc(-c3ccc(F)cc3)[nH]c2=S)c1	-34%	-20	?	-9%	1.3µM*
CCOc1ccc(/C=N/n2c(C3CCCCC3)n[nH]c2=S)cc1	0%	19	?	17%	4µM*
O=C1CN(C(=S)Nc2ccccc2Cl)CCN1	-21%	15	10%	12%	-15%
CCCOc1ccc(-c2c(C(=O)N/N=C/c3cccs3)nnn2-c2nonc2N)cc1	-3%	3	3.2µM*	-1%	2.2µM*
Cc1ccc2[nH]c3c(=O)n4c(nc3c2c1)SCC4	-37%	7	-14%	5%	-9%
O=C(O)COc1ccc(Br)cc1CP(=O)(c1ccccc1)c1ccccc1	12%	0	-21%	0%	38%
Cc1ccn2cc(CSc3ccccc3N)nc2c1	-1%	-8	-7%	1%	13µM*
